Data as given in PubChem BioAssay (Tox21).
Inconclusive results are not listed. Where a call stands in place of a potency, no number is given. A number with no mark means an inactive call. Activity calls are given as the source filed them. Calls come from the whole dose curve; as a rule, active = well fitted activation curve with a large enough effect in the repeat runs; inconclusive = weak or mixed curves; inactive = flat fitted curve, though single readings scatter.

Experiment: A CellTox Green Cytotoxicity Assay to monitor cytotoxicity in HepG2 cells - 8 hour (AID 1224890); note: nearly all actives have a fitted effect of over 45% in size
Conditions: CellTox Green fluorescence; series mostly up to 76.8 µM
Description: National Center for Advancing Translational Sciences [NCATS]
NIH Chemical Genomics Center [NCGC]
U.S. Environmental Protection Agency [EPA]
National Institutes of Environmental Health Sciences [NIEHS]
National Toxicology Program [NTP]
Cell-based models are critical for drug discovery. Determining the natural cytotoxic effects resulting from test compounds is an essential research activity. A CellTox Green Cytotoxicity Assay to monitor cytotoxicity in real time of continues cell culture during 40 hours of the compound treatment was used to screen Tox21 10K library compounds in HepG2 cells. CellTox Green Cytotoxicity Assay is a nonlytic, homogeneous, biofluorescent method to measure cytotoxicity in cell culture after experimental manipulation. The assay system uses a proprietary asymmetric cyanine dye that is excluded from viable cells but preferentially stains the dead cell's DNA. […] Viable cells produce no appreciable increases in fluorescence. Therefore, the fluorescence signal produced by the binding interaction with dead cell DNA is proportional to cytotoxicity.
The mixture of HepG2 cell suspension and reagents were dispensed at 600cells/6 ul/well in 1536-well tissue culture treated black solid bottom plates using a Multidrop dispenser. After the assay plates were incubated at a 37 C/5% CO2 incubator for 5 hours, 23 nL of compounds dissolved in DMSO, positive and negative controls was transferred to the assay plate by a pintool work station. The plates were incubated at 37 C for 40 hours. The fluorescence intensity were measured at 0h, 8h, 16h, 24h, 32h and 40h time points using ViewLux plate reader during compound treatment.
Potency is the fitted concentration of half-maximal effect.

Row | Compound | Potency | cytotoxicity increase
1 | CCC(C)C(=O)OC (stereo not given) | inactive | –
2 | C=CC(=C)CC/C=C(\C)CCC=C(C)C | – | 2.8% [at 15.8 µM]
3 | CC(C)(c1cc(Br)c(OCCO)c(Br)c1)c1cc(Br)c(OCCO)c(Br)c1 | inactive | –
4 | CCOB(OCC)OCC | inactive | –
5 | CCCCCCCCCCCCCOP(=O)(O)O | inactive | –
6 | CCN(CC)c1cccc(C)c1 | inactive | –
7 | NCCCCCCNCCCCCCN | inactive | –
8 | CC1(C)COCN1 | inactive | –
9 | O=c1cccc[nH]1 | inactive | –
10 | CCCCCCCCCCOCC(O)CN (stereo not given) | 26.8 µM (active) | –
11 | CC(C)N=C(N)/N=C(\N)Nc1ccc(Cl)cc1 | inactive | –
12 | Oc1c(Br)cc(Br)c2cccnc12 | inactive | –
13 | CCCCCCCCCCCCCCCCCO | – | 1.25% [at 15.8 µM]
14 | CC(C)(C)c1cc(CCC(=O)NCCCCCCNC(=O)CCc2cc(C(C)(C)C)c(O)c(C(C)(C)C)c2)cc(C(C)(C)C)c1O | inactive | –
15 | c1cc[nH]c1 | inactive | –
16 | CCO[Si](C)(C)OCC | inactive | –
17 | Cc1cc(=O)[nH]c(=O)[nH]1 | inactive | –
18 | CC1CCCNC1 (stereo not given) | inactive | –
19 | CCC(C)c1cc([N+](=O)[O-])cc([N+](=O)[O-])c1OC(=O)OC(C)C (stereo not given) | inactive | –
20 | CCCCCCC(C)OC(=O)COc1nc(F)c(Cl)c(N)c1Cl (stereo not given) | inactive | –

Row | Compound | Potency | cytotoxicity increase
21 | Cn1cnc2ncnc(N)c21 | inactive | –
22 | CC1(C)C(=O)N(CO)C(=O)N1CO | inactive | –
23 | CCc1cccc(CC)c1N(COC)C(=O)CS(=O)(=O)O | inactive | –
24 | CCCCCCCC(OC)OC | inactive | –
25 | CCN1CCN(c2cc(-c3ccc(F)cc3)c3c(n2)CCCCCC3)CC1 | – | 2.47% [at 15.8 µM]
26 | O=C(c1ccccc1)c1cc(Cl)ccc1O | inactive | –
27 | CCOC(=O)CN | inactive | –
28 | CCCC(O)C(O)CO (stereo not given) | inactive | –
29 | CCOC(OCC)C(=O)c1ccccc1 | inactive | –
30 | CC(C)c1cccc(C(C)C)c1N1C(=O)c2ccc(O)cc2C1=O | 38.9 µM (active) | –
31 | COc1ccc(C#N)cc1 | inactive | –
32 | CCOC(=O)COc1ccc(C)cc1 | inactive | –
33 | O=C[C@H](O)[C@H](O)[C@H](O)CO | inactive | –
34 | c1ccc2c(c1)CCC2 | inactive | –
35 | S=P(N1CC1)(N1CC1)N1CC1 | inactive | –
36 | CC(C)(C)c1n[nH]c(=O)n(N)c1=O | inactive | –
37 | O=C(O)Cc1ccc(OCCNC[C@H](O)c2ccccc2)cc1 | inactive | –
38 | Clc1nc2ccccc2s1 | inactive | –
39 | CC(C)(c1cc(Br)c(O)c(Br)c1)c1cc(Br)c(O)c(Br)c1 | inactive | –
40 | CCCCC(CC)COC(=O)c1ccc(O)cc1 (stereo not given) | 38.9 µM (active) | –
